Assay [1] in a line: A CellTox Green Cytotoxicity Assay to monitor cytotoxicity in HepG2 cells - 0 hour (AID 1224882). Note: nearly all actives have a fitted effect of over 35% in size. The method, boiled down: (§1)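 HepG2 cells, 600/well, preincubated 5 h with CellTox Green dye, then exposed to Tox21 compounds in DMSO at 37 C for up to 40 h. Dead-cell DNA fluorescence read at the indicated time point.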
The nature of assay [2]: A CellTox Green Cytotoxicity Assay to monitor cytotoxicity in HepG2 cells - 32 hour (AID 1224883). Note: nearly all actives have a fitted effect of over 50% in size. Summed up: as §1
Assay [3] is described as follows: A CellTox Green Cytotoxicity Assay to monitor cytotoxicity in HEK293 cells - 8 hour (AID 1224884). Note: nearly all actives have a fitted effect of over 35% in size. The method, boiled down:
(§2)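 HEK293 cells, 600/well, were preincubated 5 hours and then exposed to compounds at 37 C for up to 40 hours. A cell-impermeant cyanine dye staining dead-cell DNA was read by fluorescence at 0, 8, 16, 24, 32 and 40 h time points.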

The nature of assay [4]: qHTS RealTime-Glo MT Cell Viability Assay in HepG2 cells - 16 hour (AID 1224885). Note: nearly all actives have a fitted effect of over 50% in size. Summed up: (§3)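 HepG2 cells were seeded at 600 cells/well together with NanoLuc luciferase and a cell-permeant prosubstrate, preincubated 5 h at 37 C/5% CO2, then pin-dosed with compounds in DMSO. Nonlytic luminescence from viable cells was read at each time point.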
(In qHTS, concentration-response curves come from the screen itself.)

Assay [5] in a line: qHTS RealTime-Glo MT Cell Viability Assay in HEK293 cells - 24 hour (AID 1224886). Note: top concentration of the series differs between compounds; nearly all actives have a fitted effect of over 50% in size. Summed up: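 HEK293 cells were seeded at 600 cells/well together with NanoLuc luciferase and cell-permeant prosubstrate, preincubated 5 h at 37 C/5% CO2, then given compound in DMSO by pintool. Luminescence from viable-cell prosubstrate reduction was read repeatedly over 40 h.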
The nature of assay [6]: qHTS RealTime-Glo MT Cell Viability Assay in HEK293 cells - 8 hour (AID 1224887). Note: top concentration of the series differs between compounds; nearly all actives have a fitted effect of over 50% in size. The method, boiled down:
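600 cells/well were plated with the nonlytic NanoLuc/prosubstrate reagent, pre-incubated 5 h, then given 23 nL of compound in DMSO. Incubation at 37 C for 40 h, with luminescence from viable-cell-reduced substrate read repeatedly from 0 h.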

Assay [7] can be described thus: A CellTox Green Cytotoxicity Assay to monitor cytotoxicity in HEK293 cells - 16 hour (AID 1224888). Note: nearly all actives have a fitted effect of over 35% in size. Summed up: as §2
A short description of assay [8]: qHTS RealTime-Glo MT Cell Viability Assay in HepG2 cells - 0 hour (AID 1224889). Note: nearly all actives have a fitted effect of over 50% in size. The method, boiled down: as §3
A short description of assay [9]: A CellTox Green Cytotoxicity Assay to monitor cytotoxicity in HepG2 cells - 8 hour (AID 1224890). Note: nearly all actives have a fitted effect of over 45% in size. The method, boiled down:
as §1

Assay [10] can be described thus: qHTS assay to identify small molecule antagonists of the estrogen receptor alpha (ER-alpha) signaling pathway using the BG1 cell line in the presence of 0.1 nM 17-beta-estradiol - cell viability counter screen (AID 1259241). Note: nearly all actives have a fitted effect of over 40% in size. The method, boiled down: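 Following 5 days in phenol red-free medium with charcoal-stripped serum, VM7Luc4E2 cells received test compounds alongside 0.1 nM 17beta-estradiol (final) at 37C for 22 hr. Live cells were then quantified via protease-substrate fluorescence.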

Assay [11] is described as follows: qHTS assay to identify small molecule antagonists of the androgen receptor (AR) signaling pathway using the MDA cell line in the presence of 0.5 nM R1881 - cell viability counter screen (AID 1259242). Note: nearly all actives have a fitted effect of over 45% in size. Summed up: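 MDA-kb2 cells (MMTV-luciferase, AR/GR responsive) were treated with compounds plus 0.5 nM R1881 (final) for 16 hr at 37C, 0% CO2. Viability was then read in the same wells as live-cell protease fluorescence (CellTiter-Fluor, 30 min).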

Assay [12] concerns the target Androgen receptor (Homo sapiens) (UniProt P10275). The assay can be described thus: qHTS assay to identify small molecule antagonists of the androgen receptor (AR) signaling pathway using the MDA cell line in the presence of 0.5 nM R1881 (AID 1259243). Note: nearly all actives have a fitted effect of over 50% in size. Summed up: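 MDA-kb2 cells (MMTV-luciferase, responsive to AR and GR) at 3,000/well, rested 5 h at 37C, 0% CO2, then given compounds plus 0.5 nM R1881 (final) for 16 hr. Luciferase read with ONE-Glo after 30 min at room temperature.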

Assay [13] deals with Estrogen receptor (Homo sapiens) (UniProt P03372). The assay can be described thus: qHTS assay to identify small molecule antagonists of the estrogen receptor alpha (ER-alpha) signaling pathway using the BG1 cell line in the presence of 0.1 nM 17-beta-estradiol (AID 1259244). Note: nearly all actives have a fitted effect of over 50% in size. The method, boiled down: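 VM7Luc4E2 cells (endogenous full-length ER-alpha, 4×ERE-luciferase), kept 5 days in phenol red-free, charcoal-stripped FBS medium; 4,000 cells/well. Compounds added with 0.1 nM (final) 17beta-estradiol, 22 hr at 37C; luminescence read with ONE-Glo after 30 min.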
Sequence of Estrogen receptor (Homo sapiens) (P03372 whole entry, looked up): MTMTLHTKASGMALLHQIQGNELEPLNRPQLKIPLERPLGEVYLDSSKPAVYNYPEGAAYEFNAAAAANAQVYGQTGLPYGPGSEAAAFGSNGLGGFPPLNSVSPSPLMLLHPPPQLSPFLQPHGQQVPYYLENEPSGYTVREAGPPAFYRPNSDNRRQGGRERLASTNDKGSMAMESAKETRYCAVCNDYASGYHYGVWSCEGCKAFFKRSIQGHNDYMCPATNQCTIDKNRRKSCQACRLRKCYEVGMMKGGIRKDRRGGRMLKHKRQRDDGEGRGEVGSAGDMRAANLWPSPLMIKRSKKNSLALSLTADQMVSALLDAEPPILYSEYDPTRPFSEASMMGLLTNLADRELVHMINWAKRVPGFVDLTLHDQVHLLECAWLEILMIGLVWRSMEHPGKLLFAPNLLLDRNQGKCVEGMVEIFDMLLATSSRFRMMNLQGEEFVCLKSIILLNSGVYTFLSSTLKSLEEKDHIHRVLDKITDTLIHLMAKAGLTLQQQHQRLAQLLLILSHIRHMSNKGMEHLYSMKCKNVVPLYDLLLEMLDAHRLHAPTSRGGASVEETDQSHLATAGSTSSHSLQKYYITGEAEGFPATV

A short description of assay [14]: qHTS assay to identify small molecule HDAC inhibitors (AID 1259364). Note: nearly all actives have a fitted effect of over 45% in size. Note: potency is the fitted concentration of half-maximal effect. Summed up: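 Wild-type HCT-116 cells, plated overnight at 37 C, exposed to compounds 2 hr at 37 C; luminogenic HDAC-Glo substrate then added 30 min at room temperature. Luminescence reports relative endogenous class I/II HDAC activity.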
Assay [15] in a line: qHTS assay to identify small molecule HDAC inhibitors - cell viability counter screen (AID 1259365). The method, boiled down: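 HCT-116 wild-type, overnight attachment; 2hr drug exposure, 37C; CellTiter-Glo luminescent ATP readout after 30min RT.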
The nature of assay [16]: qHTS assay to identify small molecule agonists of the sonic hedgehog signaling (Shh) pathway - cell viability counter screen (AID 1259366). Note: nearly all actives have a fitted effect of over 50% in size. The method, boiled down: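 Compounds in DMSO were pin-transferred onto 3T3 Gli1-Luc cells that had settled 4hr; plates then stood 24hr at 37C and 5% CO2. One hour before the end, CellTiter-Fluor was added and fluorescence recorded.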

Assay [17] in a line: qHTS assay to identify small molecule antagonists of the sonic hedgehog signaling (Shh) pathway - cell viability counter screen (AID 1259367). Note: nearly all actives have a fitted effect of over 55% in size. Summed up: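 Seed 3T3 Gli1-Luc cells at 2,000 per well; incubate 4 hr; add compound in DMSO, then conditioned medium; incubate at 37C with 5% CO2; add CellTiter-Fluor after 23 hr; read fluorescence 1 hr later.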
Assay [18] can be described thus: qHTS assay to identify small molecule agonists of the sonic hedgehog signaling (Shh) pathway (AID 1259368; calls by dose curve;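 note: NIH/3T3-derived 3T3Gli1-Luc cells carrying a stable Gli1-driven firefly luciferase reporter; series mostly up to about 92 µM; nearly all actives have a fitted effect of over 15% in size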). Summed up:
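NIH/3T3-derived 3T3Gli1-Luc cells with stably integrated Gli1-driven firefly luciferase, 2,000 cells/well, compounds added after 4 hr. Incubated 24 hr at 37C, 5% CO2; luminescence read after 30 min with luciferase reagent at room temperature.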

The nature of assay [19]: qHTS assay to identify small molecule antagonists of the sonic hedgehog signaling (Shh) pathway (AID 1259369; calls by dose curve; note: nearly all actives have a fitted effect of over 45% in size). The method, boiled down: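 NIH/3T3-derived Gli1-Luc reporter cells plated 4 h, dosed with compound, then stimulated with conditioned medium for 24 h at 37 C. Firefly luciferase luminescence read after 30 min with detection reagent at room temperature.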
Assay [20] can be described thus: qHTS assay to identify small molecule phospholipidosis (PLD) inducers (AID 1259344; active = well fitted curve in the direction sought with a large enough effect; an effect the other way counts as inactive or inconclusive). The method, boiled down:
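Quantitative HTS in HepG2: compound plus LipidTOX Red dye for 24 h, paraformaldehyde fixation with Hoechst 33342, widefield high-content imaging; amiodarone as positive and DMSO as negative control.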

A number with no mark means an inactive call. Records with an inconclusive call do not appear. Calls of active or inactive are those of the source. Unless noted, calls come from the whole dose curve; as a rule, active = well fitted curve in the direction sought with a large enough effect in the repeat runs; inconclusive = weak or mixed curves; inactive = no such curve, though single readings can be large; an effect the other way counts as inactive or inconclusive.
% is set by controls: 0 for no effect and ±100 for the full control effect.

Sequence of Androgen receptor (Homo sapiens) (P10275 whole entry, looked up): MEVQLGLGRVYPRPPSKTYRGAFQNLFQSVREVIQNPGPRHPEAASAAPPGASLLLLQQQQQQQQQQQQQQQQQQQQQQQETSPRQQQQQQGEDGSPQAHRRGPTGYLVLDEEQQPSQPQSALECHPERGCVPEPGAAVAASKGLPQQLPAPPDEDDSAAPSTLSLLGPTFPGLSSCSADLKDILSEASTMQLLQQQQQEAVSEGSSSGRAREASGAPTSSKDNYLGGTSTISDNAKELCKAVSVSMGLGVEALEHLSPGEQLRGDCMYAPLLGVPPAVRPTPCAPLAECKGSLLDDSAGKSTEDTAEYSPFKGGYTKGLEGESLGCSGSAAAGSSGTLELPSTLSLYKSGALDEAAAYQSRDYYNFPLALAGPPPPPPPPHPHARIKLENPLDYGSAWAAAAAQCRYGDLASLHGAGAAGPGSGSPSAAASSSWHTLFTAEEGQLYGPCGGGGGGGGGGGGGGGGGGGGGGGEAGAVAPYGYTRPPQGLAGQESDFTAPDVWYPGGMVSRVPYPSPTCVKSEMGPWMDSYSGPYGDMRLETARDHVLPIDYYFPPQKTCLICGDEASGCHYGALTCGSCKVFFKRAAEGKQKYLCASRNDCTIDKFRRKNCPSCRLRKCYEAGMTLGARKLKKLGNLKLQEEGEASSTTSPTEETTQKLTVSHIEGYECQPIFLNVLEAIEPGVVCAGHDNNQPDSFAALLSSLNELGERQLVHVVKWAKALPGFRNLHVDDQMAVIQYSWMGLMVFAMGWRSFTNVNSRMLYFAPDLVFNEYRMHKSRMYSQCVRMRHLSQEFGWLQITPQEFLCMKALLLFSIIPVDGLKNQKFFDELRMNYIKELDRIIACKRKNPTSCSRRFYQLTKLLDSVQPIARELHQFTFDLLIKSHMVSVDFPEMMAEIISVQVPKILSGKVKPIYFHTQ

For the compound `CCCCCCCC1CCCC1=O` (centres undefined), the Potency entry in assay [1], in assay [2], in assay [5], in [6], in assay [8] and in assay [12] was “inactive” throughout. Besides, the Potency result in [14], in assay [16], in assay [17] and in [19] was “inactive” each time. Also, the result in [3], in [4], in assay [7], in assay [9], in [10] and in assay [11] was inactive. Moreover, the result in assay [13], in assay [15] and in [18] was inactive.
Take `CCC(C(=O)NC(=O)NC(C)=O)c1ccccc1` (centres undefined): the Potency result in assay [1], in assay [2], in assay [5], in assay [6], in [8] and in [14] was “inactive” throughout. For the same compound, the Potency result in [16], in assay [17] and in [19] was “inactive” throughout. The call in assay [3], in [4], in [7], in [9], in assay [10] and in assay [11] was inactive. The result in assay [13], in [15] and in [18] was inactive. Further, in assay [20], the PLD induction was -2.71% [at 7.66 µM].
`C[N+](C)(C)CCCCCCCCCC[N+](C)(C)C`: the Potency entry in assay [1], in assay [2], in assay [5], in [6], in [8] and in assay [14] was “inactive” in each case. Further, the Potency entry in [16], in [17] and in assay [19] was “inactive” in each case. For the same compound, the compound was called inactive in assay [3], in [4], in [7], in [9], in assay [10] and in [11]. Also, the outcome in assay [13], in assay [20] and in assay [18] was inactive.
As to `COCCOC[C@H](CC1(C(=O)NC2CCC(C(=O)O)CC2)CCCC1)C(=O)Oc1ccc2c(c1)CCC2` (some centres undefined), the Potency entry in assay [1], in assay [2], in [5], in assay [6], in assay [8] and in assay [12] was “inactive” throughout. Further, the Potency entry in assay [14] and in assay [19] was “inactive” each time. Further, the outcome in [3], in [4], in [7], in [9], in assay [10] and in [11] was inactive. Besides, in [15], the call was inactive.
For the compound `CCCCS(=O)(=O)N[C@@H](Cc1ccc(OCCCCC2CCNCC2)cc1)C(=O)O`, the Potency result in assay [1], in assay [2], in [5], in assay [6], in assay [8] and in assay [12] was “inactive” in each case. Also, the Potency entry in assay [14], in assay [16], in [17] and in assay [19] was “inactive” each time. The call in assay [3], in assay [4], in assay [7], in [9], in assay [10] and in assay [11] was inactive. For the same compound, the result in assay [13], in assay [15] and in [18] was inactive. Besides, the PLD induction in assay [20] was -2.88% [at 1.53 µM].
Turning to `CN1CC(=O)N/C1=N/C(=O)Nc1cccc(Cl)c1`, the Potency result in [1], in assay [2], in [5], in [6], in [8] and in assay [16] was “inactive” in each case. For the same compound, the Potency entry in [17] and in assay [19] was “inactive” in each case. In addition, the outcome in assay [3], in assay [4], in assay [7], in assay [9], in [10] and in assay [11] was inactive. Besides, the outcome in assay [13], in assay [20] and in assay [15] was inactive. For the same compound, the Potency in assay [14] is 4.22 µM (active).

Source of the values: PubChem BioAssay (Tox21).
